# Data published in PubChem BioAssay (EPA / NIEHS).
# Where “and” joins values, the source holds several entries; their conditions need not be identical. Identical values can stand only once. Some structures have more than one record in an assay (separate samples or runs), and their calls can disagree. Calls of active or inactive are those of the source. The calls were made as follows: active = hit-call score of the fitted dose curve at least 0.9, where 1 is the maximum; inactive = score below 0.9.
# Read-out: Matrix Metallopeptidase 1 (MMP1), MMP1 (gene 4312)
# Experiment: BSK_BE3C_MMP1: BioMAP Diversity Plus: BE3C Assay for Matrix Metallopeptidase 1 (MMP1) Biomarker Activity (AID 2283024)
# Settings: primary human bronchial epithelial cells; actives raise or lower the signal
# Procedure, shortened: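 MMP1 signal, measured by ELISA after a 24 h chemical exposure of human primary bronchial epithelial cells, is analysed with bidirectional fitting using DMSO as negative control.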
Compound,outcome,AC50
OCCOc1ccccc1,inactive,
Cc1cc(C)nc(NC(=O)NS(=O)(=O)c2ccccc2C(=O)OC2COC2)n1,inactive,
COP(=S)(OC)Oc1ccc(SC)c(C)c1,,3.97 µM (active)
C#CCN1C(=O)COc2cc(F)c(N3C(=O)C4=C(CCCC4)C3=O)cc21,inactive,
O=C(O)CCCOc1ccc(Cl)cc1Cl,inactive,
N#Cc1c(Cl)c(Cl)c(Cl)c(C#N)c1Cl,,4.1 µM (active)
CCS(=O)(=O)c1cccnc1S(=O)(=O)NC(=O)Nc1nc(OC)cc(OC)n1,inactive,
CC[C@H](C)[C@H]1O[C@]2(C=C[C@@H]1C)C[C@@H]1C[C@@H](C/C=C(\C)[C@@H](O[C@H]3C[C@H](OC)[C@@H](O[C@H]4C[C@H](OC)[C@@H](O)[C@H](C)O4)[C@H](C)O3)[C@@H](C)/C=C/C=C3\CO[C@@H]4[C@H](O)C(C)=C[C@@H](C(=O)O1)[C@]34O)O2 (tested in a mixture with another compound),,11.1 µM (active)
CCC(C)Nc1c([N+](=O)[O-])cc(C(C)(C)C)cc1[N+](=O)[O-] (centres undefined),,11.1 µM (active)
CNC(=O)CSP(=S)(OC)OC,inactive,
O=S1OCC2C(CO1)C1(Cl)C(Cl)=C(Cl)C2(Cl)C1(Cl)Cl (centres undefined),,36.6 µM (active)
O=[N+]([O-])/N=C1\NCCN1Cc1ccc(Cl)nc1,inactive,
COC(=O)c1ccccc1S(=O)(=O)NC(=O)Nc1nc(C)nc(OC)n1,inactive,
CCOCN(C(=O)CCl)c1c(C)cccc1CC,inactive,
CCN(CC)C(=O)SCc1ccc(Cl)cc1,inactive,
[2H]C1([2H])[n+]2ccccc2-c2cccc[n+]2C1([2H])[2H],,2.08 µM (active)
O=S(=O)(O)C(F)(F)C(F)(F)C(F)(F)C(F)(F)C(F)(F)C(F)(F)C(F)(F)C(F)(F)F,inactive,
CNC(=O)/C=C(\C)OP(=O)(OC)OC,inactive,
CC1(C)C(C=C(Cl)Cl)C1C(=O)OC(C#N)c1ccc(F)c(Oc2ccccc2)c1 (centres undefined),inactive,
CC(C)(C)C(O)C(Oc1ccc(Cl)cc1)n1cncn1 (centres undefined),inactive,
O=C1c2ccccc2C(=O)N1SC(Cl)(Cl)Cl,,34.9 µM (active)
O=C(O)C(F)(F)C(F)(F)C(F)(F)C(F)(F)C(F)(F)C(F)(F)C(F)(F)F,inactive,25.8 µM (active) [middle of 5 runs]
CC(C)OC(=O)Nc1cccc(Cl)c1,inactive,
Oc1cc(Cl)ccc1Oc1ccc(Cl)cc1Cl,,32.6 µM (active) [middle of 4 runs]
Clc1ccccc1-c1nnc(-c2ccccc2Cl)nn1,inactive,
COP(=S)(OC)Oc1ccc([N+](=O)[O-])cc1,inactive,

# Read-out: not listed separately
# Experiment: BSK_3C_Vis: BioMAP Diversity Plus: 3C Assay for Morphology Visualization (AID 2283025);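 also: fitted both ways so gain or loss versus DMSO counts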
# Settings: primary human endothelial cells (HUVEC)
# Procedure, shortened: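 Morphology read by light microscopy serves as a background control for the multiplexed 3C assay in human umbilical vein endothelial cells, taken 24 h after dosing, with DMSO as the negative control and bidirectional curve fitting.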
Compound,outcome,AC50
OCCOc1ccccc1,inactive,
Cc1cc(C)nc(NC(=O)NS(=O)(=O)c2ccccc2C(=O)OC2COC2)n1,inactive,
COP(=S)(OC)Oc1ccc(SC)c(C)c1,inactive,
C#CCN1C(=O)COc2cc(F)c(N3C(=O)C4=C(CCCC4)C3=O)cc21,inactive,
O=C(O)CCCOc1ccc(Cl)cc1Cl,inactive,
N#Cc1c(Cl)c(Cl)c(Cl)c(C#N)c1Cl,,0.468 µM (active)
CCS(=O)(=O)c1cccnc1S(=O)(=O)NC(=O)Nc1nc(OC)cc(OC)n1,inactive,
CC[C@H](C)[C@H]1O[C@]2(C=C[C@@H]1C)C[C@@H]1C[C@@H](C/C=C(\C)[C@@H](O[C@H]3C[C@H](OC)[C@@H](O[C@H]4C[C@H](OC)[C@@H](O)[C@H](C)O4)[C@H](C)O3)[C@@H](C)/C=C/C=C3\CO[C@@H]4[C@H](O)C(C)=C[C@@H](C(=O)O1)[C@]34O)O2 (tested in a mixture with another compound),,3.78 µM (active)
CCC(C)Nc1c([N+](=O)[O-])cc(C(C)(C)C)cc1[N+](=O)[O-] (centres undefined),,39 µM (active)
CNC(=O)CSP(=S)(OC)OC,inactive,
O=S1OCC2C(CO1)C1(Cl)C(Cl)=C(Cl)C2(Cl)C1(Cl)Cl (centres undefined),,16.3 µM (active)
O=[N+]([O-])/N=C1\NCCN1Cc1ccc(Cl)nc1,inactive,
COC(=O)c1ccccc1S(=O)(=O)NC(=O)Nc1nc(C)nc(OC)n1,inactive,
CCOCN(C(=O)CCl)c1c(C)cccc1CC,,39 µM (active)
CCN(CC)C(=O)SCc1ccc(Cl)cc1,inactive,
[2H]C1([2H])[n+]2ccccc2-c2cccc[n+]2C1([2H])[2H],inactive,
O=S(=O)(O)C(F)(F)C(F)(F)C(F)(F)C(F)(F)C(F)(F)C(F)(F)C(F)(F)C(F)(F)F,inactive,37.7 µM (active) and 13.7 µM (active)
CNC(=O)/C=C(\C)OP(=O)(OC)OC,inactive,
CC1(C)C(C=C(Cl)Cl)C1C(=O)OC(C#N)c1ccc(F)c(Oc2ccccc2)c1 (centres undefined),,9.8 µM (active)
CC(C)(C)C(O)C(Oc1ccc(Cl)cc1)n1cncn1 (centres undefined),inactive,
O=C1c2ccccc2C(=O)N1SC(Cl)(Cl)Cl,inactive,
O=C(O)C(F)(F)C(F)(F)C(F)(F)C(F)(F)C(F)(F)C(F)(F)C(F)(F)F,inactive,
CC(C)OC(=O)Nc1cccc(Cl)c1,inactive,
Oc1cc(Cl)ccc1Oc1ccc(Cl)cc1Cl,,12.6 µM (active) [middle of 4 runs]
Clc1ccccc1-c1nnc(-c2ccccc2Cl)nn1,inactive,
COP(=S)(OC)Oc1ccc([N+](=O)[O-])cc1,,14.4 µM (active)
